In PubChem BioAssay (NCATS):
Records with an inconclusive call do not appear. Active and inactive are the calls of the source. The call rests on the fitted dose curve; in most records, active means well fitted curve in the direction sought with a large enough effect; inconclusive means small, poorly fitted or top-dose-only effect, or another doubt; inactive means no such curve, though single readings can be large; an effect the other way counts as inactive or inconclusive.

Columns and labels:
[1] = Primary fluorescence-based thiol-reactive (MSTI) qHTS assay for identification of artifact compounds. (AID 1845221);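 further: series mostly up to about 54 µM; thiol-reactive compounds lower the probe fluorescence signal; nearly all actives have a fitted effect of over 65% in size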
Method in brief: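 Thiol-reactive compounds detected by quenching of 4 uM MSTI fluorescence (525/598 nm) after 1 h room-temperature dark incubation in PBS pH 7.4, 2% DMSO. qHTS titration; percent inhibition Hill-fitted against Acetyl-MSTI/MSTI controls.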

[2] = test system: Nanoluciferase (engineered Oplophorus gracilirostris luciferase); experiment: Primary Nanoluciferase (NLuc) qHTS assay for identification of artifact compounds. (AID 1845222); further: series mostly up to about 54 µM
Method in brief: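 Luminescence from secreted NLuc (filtered, 1:55-diluted S16 cell medium) read 5 min after Nano-Glo substrate; compounds preincubated 15 min, RT. Hill fits of inhibition normalized to DMSO and no-enzyme.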

[3] = Primary redox qHTS assay for identification of artifact compounds. (AID 1845223)
Method in brief: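 Amplex Red (25 uM) and HRP (250 mU/mL) in HBSS, with compounds for 15 min, then 250 uM DTT for 30 min, room temperature, dark. Fluorescence 525/598 nm read; normalized to DMSO and 10 uM DA3003; Hill fit.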

Measured: Potency

Oc1ccccc1-c1cc(-c2ccccc2F)[nH]n1
inactive: [1] | [2] | [3]

CC(C)(O)[C@@H]1CC[C@]2(CO)[C@@H](O)CC[C@](C)(O)[C@H]2[C@@H]1O[C@@H]1O[C@H](CO)[C@@H](O)[C@H](O)[C@H]1O
inactive: [1] | [2] | [3]

O=C(O)c1ccc(NC(=O)[C@H](CC2CCCC2)n2cnc(C(F)(F)F)c2)nc1
inactive: [1] | [2] | [3]

COc1ccc(CCc2nc3cc(-c4c(C)noc4C)ccc3n2C[C@H](C)N2CCOCC2)cc1Cl
inactive: [1] | [2] | [3]

CCC(C)C1NC(=O)C2C(C)CCN2C(=O)C(CC(O)CO)OC(=O)CCNC(=O)C(C)N(C)C(=O)C(C(C)C)N(C)C1=O (stereo unspecified)
inactive: [1] | [2] | [3]

CC(=O)N[C@H](Cc1c[nH]c2ccccc12)C(=O)OCc1cc(C(F)(F)F)cc(C(F)(F)F)c1
inactive: [1] | [2] | [3]

Nc1ncnc2c1ncn2[C@H]1O[C@@H](C(=O)N2CCN(CC(=O)Nc3cccc4c3CNC4=O)CC2)[C@H](O)[C@@H]1O
inactive: [1] | [2] | [3]
